# Source: PubChem BioAssay
# Active and inactive are the calls of the source.
# Assays:
# [1] = tested on: Wnt5a (protein binding on small-molecule microarray); test: Wnt5a binders on small-molecule microarray, primary screen, biophysical, 635/667 nm fluorescence (AID 1142); conditions: 635 nm fluorescence, higher = more signal;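 also: fluorescence read at 667 nm with signal to noise per printed feature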
# [2] = cell viability in Huh7 cells, primary screen, cytotoxicity control for HCV replication inhibitor project, CellTiter-Glo luminescence, basal, 48 h (AID 1143); conditions: Huh7 HCV replicon, higher = more signal, called active from +8 up or from −8 down;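 also: Huh7 hepatoma cells carrying a hepatitis C replication reporter with no stimulus; test concentration not given here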
# [3] = CREB reporter modulators without forskolin, primary screen, cell-based, PC12, CRE-LacZ reporter, unstimulated (AID 1145); conditions: no forskolin, luminescence, 4.5 h, higher = more signal, called active from +8 up or from −8 down
# [4] = CREB reporter modulators under forskolin, primary screen, cell-based, PC12, CRE-LacZ reporter, forskolin-stimulated (AID 1146); conditions: luminescence, 4.5 h, higher = more signal, called active from +8 up or from −8 down;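 also: PC12 cells with 6xCRE LacZ reporter stimulated by forskolin 10 µM; beta-galactosidase reporter signal reflecting CREB driven transcription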
# [5] = target: Streptavidin (Streptomyces avidinii) (UniProt P22629); test: streptavidin binders on small-molecule microarray, primary screen, artefact control for SMM compound annotation, biophysical, 635/667 nm fluorescence (AID 1147); conditions: streptavidin binding, higher = more signal;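 also: signal reflects streptavidin binding to arrayed compounds as a control protein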
# Streptavidin (Streptomyces avidinii), sequence (P22629 whole entry, looked up): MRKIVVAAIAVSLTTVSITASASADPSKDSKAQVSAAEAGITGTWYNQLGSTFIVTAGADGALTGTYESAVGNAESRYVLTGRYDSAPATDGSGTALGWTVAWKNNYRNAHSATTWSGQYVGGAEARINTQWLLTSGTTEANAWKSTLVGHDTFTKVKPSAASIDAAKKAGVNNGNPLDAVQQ
# [6] = small-molecule binders of probe aInhba, primary screen, biochemical, small-molecule microarray, 635/667 nm fluorescence (AID 1148); conditions: higher = more signal;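 also: score merges 667nm spot fluorescence with signal-to-noise for antibody binding to printed compounds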
# [7] = target: Torsin-1A (Homo sapiens) (UniProt O14656); test: torsin A binders from cell lysate, primary screen, small-molecule microarray, wild-type, 635/667 nm (AID 1149); conditions: COS7 hTOR1A-WT lysate, 635 nm fluorescence, higher = more signal
# Torsin-1A (Homo sapiens), sequence (O14656 whole entry, looked up): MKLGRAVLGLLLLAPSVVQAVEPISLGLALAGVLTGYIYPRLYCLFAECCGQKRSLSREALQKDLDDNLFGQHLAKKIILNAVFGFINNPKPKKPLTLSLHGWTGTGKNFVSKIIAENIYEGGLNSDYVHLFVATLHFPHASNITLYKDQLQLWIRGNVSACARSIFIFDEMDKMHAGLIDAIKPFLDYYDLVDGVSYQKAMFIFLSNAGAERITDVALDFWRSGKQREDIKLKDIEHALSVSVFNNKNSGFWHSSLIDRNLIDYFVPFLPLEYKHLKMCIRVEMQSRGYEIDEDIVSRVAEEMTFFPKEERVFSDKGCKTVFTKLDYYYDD
# [8] = target: Torsin-1A (Homo sapiens) (UniProt O14656); test: small-molecule binders of mutant TOR1A in lysate, primary screen, cell lysate, small-molecule microarray, COS7 lysate, 635/667 nm fluorescence (AID 1150); conditions: COS7 hTOR1A mutant lysate, 635 nm fluorescence, higher = more signal;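 also: score pools 667 nm emission and signal to noise measuring lysate protein binding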
# [9] = tested on: Sonic hedgehog protein (Shh); test: small-molecule binders of Shh protein, primary screen, biochemical, small-molecule microarray, 635/667 nm fluorescence (AID 1151); conditions: small-molecule microarray binding, 635 nm fluorescence; higher = more signal;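 also: Shh protein binding to compounds spotted on small-molecule microarray slides; score combines spot fluorescence intensity with signal-to-noise across triplicate slides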
# [10] = E. coli DRC41 culture turbidity changes, primary screen, E. coli filamentation inducer project, strain DRC41, OD650, 48 h (AID 1152);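 also: E. coli MC1000 strain DRC41 lacking acrAB efflux pump and sulA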; conditions: E. coli DRC41 (acrAB sulA), higher = more signal, called active from +8 up or from −8 down
# [11] = small-molecule binders of probe aLefty1, primary screen, biochemical, small-molecule microarray, 635/667 nm fluorescence (AID 1153); conditions: higher = more signal;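 also: score merges spot fluorescence with signal-to-noise ratio from the scanned slide images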
# [12] = PSAC antagonists in infected red cells, primary screen, cell-based, P. falciparum Indochina, OD700, 1 h (AID 1154); conditions: P. falciparum Indochina infected RBC osmotic lysis, higher = more signal, called active from +8 up or from −8 down
# [13] = PSAC antagonists in infected red cells, primary screen, cell-based, P. falciparum Indochina, OD700, 2 h (AID 1155);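 also: lysis reports solute entry through the parasite surface anion channel PSAC; channel blockers reduce lysis of infected cells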; conditions: P. falciparum Indochina infected erythrocytes, osmotic lysis OD700; higher = more signal, called active from +8 up or from −8 down
# [14] = osmotic lysis modulators in infected erythrocytes, primary screen, PSAC antagonist project, cell-based, P. falciparum Indochina, OD700, 3 h (AID 1156); conditions: higher = more signal, called active from +8 up or from −8 down
# [15] = PSAC antagonists in infected red cells, primary screen, cell-based, P. falciparum Indochina, OD700, 18 h (AID 1157); conditions: P. falciparum Indochina infected erythrocytes, osmotic lysis OD700, 18 h; higher = more signal, called active from +8 up or from −8 down
# [16] = modulators of S6 phosphorylation in cells, primary screen, cell-based, A549, cytoblot, luminescence, serum-stimulated (AID 1158); conditions: A549 phospho-S6 cytoblot, 5 h, higher = more signal;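 also: serum-stimulated A549 lung adenocarcinoma cells; signal is phosphorylated S6 detected by cytoblot immunostaining with HRP secondary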
# [17] = target: NADPH oxidase 2 (Homo sapiens) (UniProt P04839); test: NOX2-dependent H2O2 signal modulators, primary screen, NOX inhibitor project, cell-based, HEK293-NOX2, PMA-stimulated, Amplex Red fluorescence (AID 1159); conditions: 45 min, higher = more signal, called active from +8 up or from −8 down; also: test concentration not given here
# NADPH oxidase 2 (Homo sapiens), sequence (P04839 whole entry, looked up): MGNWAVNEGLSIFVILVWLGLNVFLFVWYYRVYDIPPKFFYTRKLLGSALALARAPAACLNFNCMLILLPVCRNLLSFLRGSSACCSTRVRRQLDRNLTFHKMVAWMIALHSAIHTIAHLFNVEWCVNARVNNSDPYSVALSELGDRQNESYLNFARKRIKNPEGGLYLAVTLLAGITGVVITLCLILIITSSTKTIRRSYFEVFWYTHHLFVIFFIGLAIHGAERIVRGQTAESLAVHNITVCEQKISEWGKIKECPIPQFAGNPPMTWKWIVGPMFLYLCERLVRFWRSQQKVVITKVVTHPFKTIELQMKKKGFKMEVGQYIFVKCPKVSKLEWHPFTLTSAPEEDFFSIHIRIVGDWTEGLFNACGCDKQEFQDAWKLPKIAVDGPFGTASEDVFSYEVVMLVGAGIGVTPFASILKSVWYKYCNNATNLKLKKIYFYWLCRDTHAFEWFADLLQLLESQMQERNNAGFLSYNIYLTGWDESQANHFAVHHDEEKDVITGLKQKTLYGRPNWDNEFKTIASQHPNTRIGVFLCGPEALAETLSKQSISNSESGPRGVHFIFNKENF
# [18] = target: NADPH oxidase 4 (Homo sapiens) (UniProt Q9NPH5); test: NOX4-dependent H2O2 signal modulators, primary screen, NOX inhibitor project, cell-based, HEK293-NOX4, tetracycline-induced, Amplex Red fluorescence (AID 1160); conditions: 45 min, higher = more signal, called active from +8 up or from −8 down
# NADPH oxidase 4 (Homo sapiens), sequence (Q9NPH5 whole entry, looked up): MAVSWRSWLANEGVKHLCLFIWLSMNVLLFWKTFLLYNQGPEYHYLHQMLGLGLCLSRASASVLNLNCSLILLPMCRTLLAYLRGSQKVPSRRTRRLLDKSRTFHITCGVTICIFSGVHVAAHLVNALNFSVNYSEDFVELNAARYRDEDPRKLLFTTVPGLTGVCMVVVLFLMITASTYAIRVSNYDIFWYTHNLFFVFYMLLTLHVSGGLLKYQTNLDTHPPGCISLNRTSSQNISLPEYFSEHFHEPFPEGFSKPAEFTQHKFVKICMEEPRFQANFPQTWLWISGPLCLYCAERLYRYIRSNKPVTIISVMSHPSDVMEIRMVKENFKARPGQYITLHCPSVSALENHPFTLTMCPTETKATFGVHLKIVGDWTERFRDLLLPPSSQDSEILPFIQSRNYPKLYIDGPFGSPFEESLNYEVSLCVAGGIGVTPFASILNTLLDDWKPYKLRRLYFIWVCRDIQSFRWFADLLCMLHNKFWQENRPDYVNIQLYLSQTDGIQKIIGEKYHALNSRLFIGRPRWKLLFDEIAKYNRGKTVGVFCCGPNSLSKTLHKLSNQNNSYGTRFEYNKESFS
# [19] = target: NADPH oxidase 5 (Homo sapiens) (UniProt Q96PH1); test: NOX5-dependent H2O2 signal modulators, primary screen, NOX inhibitor project, cell-based, HEK293-NOX5, Amplex Red fluorescence (AID 1161); conditions: HEK293-NOX5, ionomycin, 45 min, higher = more signal
# NADPH oxidase 5 (Homo sapiens), sequence (Q96PH1 whole entry, looked up): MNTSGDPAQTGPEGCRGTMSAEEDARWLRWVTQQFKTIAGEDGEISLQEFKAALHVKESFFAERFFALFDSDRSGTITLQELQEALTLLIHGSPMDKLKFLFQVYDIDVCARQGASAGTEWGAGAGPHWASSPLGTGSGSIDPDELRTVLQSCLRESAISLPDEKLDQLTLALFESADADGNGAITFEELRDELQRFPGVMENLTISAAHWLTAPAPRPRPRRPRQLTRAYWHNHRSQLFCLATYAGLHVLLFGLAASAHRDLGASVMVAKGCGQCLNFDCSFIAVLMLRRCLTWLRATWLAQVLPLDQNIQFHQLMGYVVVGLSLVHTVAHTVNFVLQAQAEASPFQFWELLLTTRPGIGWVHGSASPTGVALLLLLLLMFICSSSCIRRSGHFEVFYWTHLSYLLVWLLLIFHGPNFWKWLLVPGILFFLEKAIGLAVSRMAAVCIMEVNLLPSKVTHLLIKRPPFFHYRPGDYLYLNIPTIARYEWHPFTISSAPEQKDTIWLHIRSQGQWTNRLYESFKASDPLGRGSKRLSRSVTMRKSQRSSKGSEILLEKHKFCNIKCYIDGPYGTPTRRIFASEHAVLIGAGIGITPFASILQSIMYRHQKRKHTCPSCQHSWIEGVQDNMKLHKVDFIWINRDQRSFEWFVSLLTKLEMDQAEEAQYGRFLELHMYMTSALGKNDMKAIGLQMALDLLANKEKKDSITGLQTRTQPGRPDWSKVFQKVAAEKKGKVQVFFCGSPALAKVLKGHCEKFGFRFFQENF
# [20] = A549 cell viability effects, profiling panel, calcein-AM fluorescence, 48 h, basal (AID 1162); conditions: higher = more signal; also: test concentration not given here
Structure (SMILES),composite z-score [1],z-score [2],z-score [3],z-score [4],composite z-score [5],composite z-score [6],composite z-score [7],composite z-score [8],composite z-score [9],z-score [10],composite z-score [11],z-score [12],z-score [13],z-score [14],z-score [15],z-score [16],z-score [17],z-score [18],z-score [19],z-score [20]
C=C(/C(=C/C[C@H](OC(C)=O)c1cccc(OCCO)c1)c1cc(C(=O)OC)ccc1OC)C(C)C,-0.0431,-0.802 (inactive),11.7 (active),-1.02 (inactive),-0.948,-0.128,-0.0282,-0.193,0.237,1.81 (inactive),-0.191,6.36 (inactive),1.29 (inactive),2.46 (inactive),0.576 (inactive),-0.228,2.19 (inactive),1.84 (inactive),-1.06,1.75
C=C(C(=O)CC[C@@H](OC(C)=O)c1ccccc1OCCO)C(C)C,0.235,-4.89 (inactive),3.88 (inactive),-1.21 (inactive),-0.965,-0.0791,0.964,-0.353,1.09,1.19 (inactive),-0.29,0.425 (inactive),0.279 (inactive),-1.49 (inactive),0.479 (inactive),-0.258,1.24 (inactive),-0.759 (inactive),-2.43,-0.646
CO[C@H]1O[C@H](CO)[C@@H](OC(=O)Nc2ccccc2)[C@H](OC(=O)Nc2ccccc2-c2ccccc2)[C@H]1OC(=O)Nc1ccccc1-c1ccccc1,0.289,-5.87 (inactive),1.56 (inactive),0.028 (inactive),0.787,-0.0506,0.56,0.679,0.877,0.663 (inactive),0.302,3.27 (inactive),-0.843 (inactive),-1.21 (inactive),-1.81 (inactive),0.668,-6.45 (inactive),-0.665 (inactive),-1.43,-4.11
COC(=O)C1=CC(c2ccc(CO)cc2)=CC(c2cccs2)N(C)C=C1C(=O)OC (stereo not given),-0.246,-3.59 (inactive),-0.348 (inactive),-0.534 (inactive),0.295,-0.0471,0.503,0.634,0.335,2.46 (inactive),0.571,6.76 (inactive),0.0213 (inactive),-0.64 (inactive),-1.49 (inactive),1.67,-1.48 (inactive),-2.33 (inactive),-1.44,0.126
C=C(C(=O)CC[C@H](OC(C)=O)c1ccc(CO)o1)C(C)C,0.0615,-4.37 (inactive),1.09 (inactive),-0.949 (inactive),-0.469,0.353,0.154,-0.248,0.937,1.27 (inactive),-0.215,1.55 (inactive),-0.558 (inactive),0.68 (inactive),-1.83 (inactive),2.5,-0.0262 (inactive),0.382 (inactive),-0.706,-0.708
O=C1N(CCS(=O)(=O)c2ccccc2)Cc2ccccc2[C@@H]2OC(c3ccc(OCCCO)cc3)=N[C@]12Cc1ccccc1,1.14,-3.69 (inactive),0.927 (inactive),-1.09 (inactive),1.66,0.243,0.612,0.29,1.96,0.218 (inactive),0.327,27.7 (active),18.5 (active),3.32 (inactive),2.53 (inactive),0.503,-3.23 (inactive),-0.195 (inactive),1.01,-1.08
CC(C)C[C@@H]1NC(=O)[C@@]23C(=O)N[C@@H](Cc4ccccc4)C2[C@H](C)[C@@]2(C)O[C@H]2C3/C=C/CC/C=C/CNC(=O)[C@@H](C)NC1=O (stereo not given in full),0.298,-2.4 (inactive),2.03 (inactive),-1.16 (inactive),0.0315,-0.16,0.418,-0.0123,1.78,2.61 (inactive),-0.0984,1.31 (inactive),0.548 (inactive),0.224 (inactive),0.5 (inactive),0.595,0.649 (inactive),0.24 (inactive),-0.181,0.421
CCCCCN1CC=CC23O[C@@H]4/C=C\CCC(C)OC(=O)C4[C@H]2C(=O)N(CCCO)[C@@H]3C1=O (stereo not given in full),0.0429,-1.37 (inactive),0.487 (inactive),0.213 (inactive),-0.67,-0.245,0.26,-0.147,-0.0977,1.5 (inactive),-0.229,-0.404 (inactive),-0.0816 (inactive),0.787 (inactive),0.281 (inactive),0.0147,1.86 (inactive),0.381 (inactive),2.57,-0.367
C/C=C/[C@@H](CCn1cc(CCO[Si](C(C)C)(C(C)C)C(C)C)nn1)[Si](C)(C)c1ccc(OC)cc1,-0.569,-3.19 (inactive),3.29 (inactive),-1.01 (inactive),-1.27,-0.39,-0.72,0.741,-0.526,0.415 (inactive),-0.315,0.305 (inactive),0.0452 (inactive),-0.606 (inactive),-1.92 (inactive),2.96,-0.937 (inactive),0.0135 (inactive),-0.497,1.74
CC(CO)N1C(=O)[C@@H]2C3C(=O)OCCC/C=C\[C@H]3OC23C=CCN(Cc2ccccc2)C(=O)[C@@H]13 (stereo not given in full),-0.146,-0.182 (inactive),-0.753 (inactive),-0.954 (inactive),-1.03,-0.31,-0.462,-0.276,0.194,2.52 (inactive),-0.24,0.38 (inactive),-0.999 (inactive),-0.513 (inactive),-0.899 (inactive),0.467,0.456 (inactive),-0.322 (inactive),1.36,1.59
C=CCN1C(=O)[C@@]2(O[C@@H](CCn3cc(CCO)nn3)[C@H]([Si](C)(C)c3ccc(OC)cc3)[C@H]2C)c2cc(N3C(=O)c4cccc5cccc3c45)ccc21,0.662,-7.17 (inactive),37.8 (active),-3.77 (inactive),0.854,0.0377,0.311,0.615,0.802,2.05 (inactive),0.0318,16.4 (active),3.97 (inactive),-0.551 (inactive),1.5 (inactive),0.905,0.576 (inactive),1.11 (inactive),-0.148,-4.11
CO[C@H]1O[C@H](CO)[C@@H](OC(=O)Nc2ccccc2)[C@H](OC(=O)Nc2ccc3c(c2)OCO3)[C@H]1OC(=O)Nc1ccc2c(c1)OCO2,0.229,-3.58 (inactive),0.754 (inactive),-2.46 (inactive),0.142,-0.018,0.505,0.781,0.739,2.12 (inactive),0.57,4.45 (inactive),-0.359 (inactive),0.0835 (inactive),-1.81 (inactive),1.21,-3.84 (inactive),-3.08 (inactive),-2.05,0.275
CC(C)C[C@@H]1NC(=O)[C@@H]2C[C@H](C(=O)NCCCCCNC(=O)CS)[C@H](c3cccc(OCCO)c3)N2C1=O,0.257,-1.59 (inactive),0.147 (inactive),-1.09 (inactive),0.811,0.0207,1.31,0.824,2.03,1.8 (inactive),0.348,3.21 (inactive),-0.422 (inactive),-1.74 (inactive),-1.93 (inactive),0.955,2.24 (inactive),0.84 (inactive),0.00283,0.221
C[N+](C)(C)CCCC[C@@H]1NC(=O)[C@H]2C[C@@H](C(=O)NCCCCCN)[C@@H](c3cccc(OCCO)c3)N2C1=O,0.165,-1.18 (inactive),0.0124 (inactive),-1 (inactive),1.04,0.147,0.918,1.7,-0.197,2.36 (inactive),0.857,1.76 (inactive),0.858 (inactive),-1.26 (inactive),0.57 (inactive),-0.0325,1.03 (inactive),-0.833 (inactive),2.24,-0.013
COc1ccc([Si](C)(C)[C@@H]2[C@@H](CC(=O)N3CCC[C@H]3CO)O[C@]3(C(=O)N(Cc4ccc(I)cc4)c4ccccc43)[C@H]2C)cc1,0.229,-4.55 (inactive),0.105 (inactive),-1.86 (inactive),0.983,-0.109,0.626,0.199,0.646,1.97 (inactive),0.0677,5.17 (inactive),0.0509 (inactive),-0.7 (inactive),-1.17 (inactive),2.62,2.26 (inactive),0.932 (inactive),4,-0.298
C=CCC1(CC=C)C[C@H]2CO[C@H](c3ccc(OC)cc3)N2C1=O,-0.125,-0.15 (inactive),1.73 (inactive),-0.473 (inactive),-0.147,-0.105,0.483,0.862,0.707,2.03 (inactive),-0.0654,-0.214 (inactive),0.573 (inactive),-0.123 (inactive),0.503 (inactive),0.0446,0.992 (inactive),0.181 (inactive),-0.0682,1.12
O=C(NCC(F)(F)F)[C@@H]1c2ccccc2C(=O)N(C2Cc3ccccc3C2)[C@H]1c1ccc(CO)cc1,-0.034,-1.11 (inactive),-0.295 (inactive),-1.15 (inactive),-1.25,0.106,-0.0578,0.224,-0.875,2.43 (inactive),0.0588,3.55 (inactive),-0.483 (inactive),1.8 (inactive),-0.683 (inactive),1.14,0.207 (inactive),1.23 (inactive),-1.23,2.25
